Experimental data: the supplement of paper PMC13392028

Test system: PvIESI-1 RRM domain (Plasmodium vivax PVP01_0939900 aa 896-1203, GST fusion)
Test: RBNS R-value (6-mer enrichment in protein-bound RNA vs input library) (ratio); higher = stronger binding preference; the methods of the paper give 50 / 100 / 500 nM protein instead
Description: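 RNA Bind-n-Seq: recombinant GST-tagged IESI-1 RRM domain was incubated at room temperature with a random 40-nt in vitro transcribed RNA library at 250, 500 or 1000 nM protein. Bound RNA was pulled down on glutathione beads and sequenced. R-value is the enrichment of each 6-mer in the bound RNA relative to the input library. Each 6-mer sits inside the random 40-mer context, not as an isolated oligo. Values are replicate 1 only.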

Sequence	RBNS R-value (protein concentration: 250 nM)	RBNS R-value (protein concentration: 500 nM)	RBNS R-value (protein concentration: 1000 nM)
GAUUUG	2.81	2.87	2.62
GAUGGG	2.02	2.1	2.01
GCGAUG	1.97	2.19	2.01
UGAUGC	3.72	4.04	3.95
UUGAUG	4.85	5.06	4.68
GUGAUU	2.96	3.22	3.1
UGAUAG	3	3.35	3.29
GGUGAU	1.97	2.19	2.15
CCUGAU	3.03	3.36	3.13
ACCCGA	1.44	1.74	1.74
UGAUUC	3.85	4.13	3.89
UGAUCU	2	2.15	2.14
AUGAUG	5.14	5.26	5.02
